Bioassay records deposited in PubChem BioAssay by several laboratories.
DSG3 Ab inh: inhibitors of pemphigus antibody binding to human desmoglein-3; P32926; binding (percent of control), % at 10 µM; DSG3-coupled beads, scFv-anti-DSG3-GFP binding, flow cytometry; active compounds read low; AID 588358; 310,000 compounds, 0.48% hits;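 active = binding more than 3 SD below its plate's average and above zero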;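 also: hits lower antibody fragment binding to DSG3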
NTR1 ag: agonists of human neurotensin receptor NTR1 | activation, % at 20 µM | P30989 | NTR1-U2OS beta-arrestin-GFP spot imaging, agonist mode | 330,000 compounds, 0.17% hits;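 active = activation at or above 40% of the spot to cytoplasm intensity ratio, with at least 20 cells analyzed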;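 also: 0% = DMSO without peptide and 100% = 100 nM NTR1 peptide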
Target sequence (P30989 whole entry, looked up): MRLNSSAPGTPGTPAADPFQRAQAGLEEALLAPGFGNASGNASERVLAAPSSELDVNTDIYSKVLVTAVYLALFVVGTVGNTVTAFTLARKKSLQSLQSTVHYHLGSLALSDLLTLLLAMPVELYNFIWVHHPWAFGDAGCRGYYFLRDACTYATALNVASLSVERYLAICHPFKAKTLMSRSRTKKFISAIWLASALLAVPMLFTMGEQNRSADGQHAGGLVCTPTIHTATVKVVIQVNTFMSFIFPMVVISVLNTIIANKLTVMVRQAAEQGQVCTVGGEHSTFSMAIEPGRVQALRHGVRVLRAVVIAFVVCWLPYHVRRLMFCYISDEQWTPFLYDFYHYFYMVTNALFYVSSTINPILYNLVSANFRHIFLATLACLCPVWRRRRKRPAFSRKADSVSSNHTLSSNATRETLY
VLA-4 inh: inhibition in a human VLA-4 binding assay. inhibition, % (about 7 µM as worked out from the volumes in the protocol). AID 2557. VLA-4 expressing cells, ligand binding flow cytometry. P13612. 330,000 compounds, 0.2% hits; in the data active = inhibition above about 50%
AI-2 QS modul: Vibrio harveyi AI-2 quorum sensing modulation; Vibrio harveyi JMH597 AI-2 luminescence/OD600 ratio, 9 h; active compounds read low; strain lacks LuxN and CqsS sensors; 0 = neutral-control median; activity change, % at 7.5 µM; 300,000 compounds, 0.4% hits; AID 2094; in the data active = activity change below about -75%, passing the limit was not always enough;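 also: luminescence divided by OD600 gain over 9 h not by final OD600 alone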
NTR1 ag confirm: NTR1 (human) agonism, confirmed | shares compounds with NTR1 ag | NTR1-U2OS beta-arrestin-GFP translocation imaging | activation, % at 20 µM | 480 compounds, 38% hits | AID 504550;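 active = mean activation at 20 µM of at least 40%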;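 also: 0% = DMSO without peptide and 100% = 100 nM NTR1 peptide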
* hit, by the source's call; i = inactive; x = not tested or not shown. Hits are enriched below; roughly 1.1% of the tested compounds scored in any of these assays.

SMILES | DSG3 Ab inh | NTR1 ag | VLA-4 inh | AI-2 QS modul | NTR1 ag confirm
Cc1nc(C)n(CCNC(=O)c2ccco2)n1 | 123 | -1 | -8 | 4 | x
CC1(C)CC(=O)C(C(O)c2ccc([N+](=O)[O-])cc2)C(C)(C)N1 (stereo unspecified) | 99 | 0 | 8 | 9 | x
C[C@H](NC(=O)c1nc[nH]c1C(=O)NCc1ccc(CNC(=O)OC(C)(C)C)cc1)C(=O)OCc1ccccc1 | 96 | 55* | -7 | x | 56*
COc1ccc(CCn2c(=N)c(C(=O)NC3CCCC3)cc3c(=O)n4cccc(C)c4nc32)cc1 | 107 | 50* | 0 | 29 | 39
CCc1ccc(CN(C)C(=O)c2cc(COc3cccc4cnccc34)on2)cc1 | 118 | 5 | 24 | -60 | x
CCOc1cc(/C=C2\C(=O)ON=C2C)ccc1OCc1ccccc1 | 105 | 60* | -5 | 20 | 84*
CCOC(=O)COc1ccc2ccccc2c1/C=C/[N+](=O)[O-] | 74 | x | 37 | -4 | x
COc1ccc(-c2cc(-c3cc(C)ccc3O)[nH]n2)cc1 | 102 | 44* | 2 | 0 | 14
COc1cc2c3nnc(-c4ccc(F)cc4)c-3cn(Cc3ccccc3)c2cc1OC | i | 49* | 0 | 69 | 84*
COc1ccc(NC(=O)COC(=O)C2CCN(S(=O)(=O)c3ccccc3)CC2)cc1Cl | 97 | 0 | 9 | 10 | x
COc1ccc(/C=N/NC(=O)c2cccc3ccccc23)c(OC)c1OC | 113 | 2 | -5 | 1 | x
COc1ccc(NS(=O)(=O)c2cc(NC(=O)COc3ccc(OC)cc3)ccc2N2CCOCC2)cc1 | 103 | 0 | 4 | x | x
Cc1cccc(NC(=O)c2nc[nH]c2C(=O)N[C@@H](CC(C)C)C(=O)OC(C)(C)C)c1 | 97 | 52* | -10 | 21 | 24
O=C(O)C1=CC[C@@H](c2ccc(Cl)cc2)N(S(=O)(=O)c2ccc(Cl)cc2)[C@H]1c1ccccc1 | 106 | 40* | 10 | x | 4
CN(C)S(=O)(=O)c1ccc(-c2csc(N/N=C/c3ccco3)n2)cc1 | 95 | 71* | 0 | -1 | 78*
Cc1ccc(NC2Sc3ccccc3NC2=O)cc1Cl (stereo unspecified) | 101 | 51* | 2 | -19 | 9
O=C(Nc1ncc(Cc2ccc(Cl)cc2Cl)s1)c1ccc([N+](=O)[O-])cc1 | 92 | 48* | 10 | 0 | 7
CN(CC(=O)Nc1ccccc1Cl)CC(=O)c1c(N)n(Cc2ccccc2)c(=O)n(C)c1=O | 70 | 3 | 6 | x | x
O=C(O)c1ccc(-n2ncc3c2/C(=C/c2cccc([N+](=O)[O-])c2)CC3)cc1 | 91 | -1 | -2 | 51 | x
CCCc1cc(=O)[nH]c(SCC(=O)N(CC)c2c(N)n(Cc3ccccc3)c(=O)[nH]c2=O)n1 | 108 | -1 | 25 | 4 | x
O=C1OC(c2ccc3ccccc3c2O)(c2ccc3ccccc3c2O)c2ccccc21 | 100 | x | x | x | x
CN1CCC(N(C)S(=O)(=O)c2ccc(NC(=O)COc3ccc(Cl)cc3)cc2)CC1 | 100 | -1 | -4 | x | x
CC(C)(C)OC(=O)NCCCCCNC(=O)c1[nH]cnc1C(=O)Nc1ccc(Cl)cc1 | 97 | 48* | 16 | x | 22
CCC(C)NC(=O)c1c(N)n(/N=C/c2cccnc2)c2nc3ccccc3nc12 (stereo unspecified) | 107 | 41* | -11 | -6 | 46*
O=C(/C=C/c1ccc(OCCCF)cc1)Nc1ccnc(-c2cccnc2)n1 | 112 | 11 | -41 | 19 | x
SMILES | DSG3 Ab inh | NTR1 ag | VLA-4 inh | AI-2 QS modul | NTR1 ag confirm
CC(C)C[C@H]1CN=C(Nc2ccccc2)N1CC1CCC(C(C)(C)C)CC1 (stereo partly specified) | 111 | 42* | 34 | x | 57*
O=C(/C=C/Sc1ccccc1)c1ccc(Cl)cc1 | 119 | 16 | 21 | -53 | x
Cc1ccc(C(=O)N/N=C\c2ccc(-c3ccc([N+](=O)[O-])cc3)o2)cn1 | 119 | 0 | -27 | 28 | x
O=C(Nc1ccc(Oc2c(F)c(F)c(F)c(F)c2F)cc1)OC1CCN2Cc3ccccc3N=C12 (stereo unspecified) | 113 | 40* | 7 | 4 | 54*
CCc1cccc(CC)c1-n1c(SCC(=O)N2CCc3ccccc3C2)nnc1-c1cccnc1 | 340 | 45* | 0 | 7 | 64*
COc1ccccc1-c1ccc(SCC(=O)NCCc2ccccc2)nn1 | 107 | 0 | -3 | 6 | x
O=C(Nc1nc(-c2ccccc2)cs1)c1ccc(N2CCOCC2)c([N+](=O)[O-])c1 | 83 | 70* | 15 | -6 | 37
Cc1nn(CC(=O)Nc2ccc3c(c2)nc(CN2CCCC2)n3C)c(=O)c2ccccc12 | 105 | -1 | 14 | 35 | x
CN(C)S(=O)(=O)c1ccc(-c2csc(N/N=C/c3ccc(O)cc3)n2)cc1 | 83 | 52* | -6 | 12 | 55*
COCCCNC1=C(C#N)C(=O)NC2(CCCC2)S1 | 104 | x | x | x | x
COc1cc2c(cc1OC)C(SC)=NC(C)(C)C2 | 97 | 48* | 31 | 30 | 80*
CCc1nc2ccccc2c(C(=O)OCC(=O)Nc2cccc(S(=O)(=O)N3CCOCC3)c2)c1C | 98 | 60* | 10 | 10 | 65*
O=[N+]([O-])c1ccc2[nH]cc(S(=O)(=O)N3CCN(c4cccc(Cl)c4)CC3)c2c1 | 106 | 41* | 4 | x | 20
COC(=O)c1c(NC(=O)Cc2ccccc2)sc(C)c1C | 100 | 2 | 0 | 1 | x
O=C(Nc1c2c(nn1-c1ccccc1)CS(=O)(=O)C2)C1CC1 | 98 | x | x | x | x
Cc1ccc(NC(=O)COc2cccc3c2OC(C)(C)C3)c(O)c1 | 101 | -1 | -5 | x | x
O=C1CC(c2ccccc2)Cc2nc3nc(C(F)(F)F)nn3cc21 (stereo unspecified) | 101 | 49* | 6 | 12 | 1
CN(C)c1ccc(-n2cccc2/C=C/[N+](=O)[O-])cc1 | 96 | 63* | 15 | -25 | 66*
Cc1cc(C)n(-c2nc(N(c3ccccc3)c3ccccc3)nc(-n3nc(C)cc3C)n2)n1 | 102 | 84* | 24 | 14 | 75*
CSc1nc(N)nc2c1ncn2CC(=O)NCCCc1ccccc1 | 106 | -1 | -15 | x | x
Nc1nc(N)c(C=Nc2ccc(Br)cc2)c(Nc2ccc(Br)cc2)n1 | 83 | 59* | 11 | -12 | 32
CCOC(=O)COc1ccc(/C=C/[N+](=O)[O-])c(OCC(=O)OCC)c1 | 96 | 74* | 21 | 4 | 69*
CN(C)S(=O)(=O)c1ccc(S(=O)(=O)NCc2cccs2)cc1 | 110 | 42* | 2 | 16 | -2
COc1cccc(C(=O)O[C@@H]2[C@H](Cc3ccccc3)NS(=O)(=O)[C@H]3C[C@@H]4C=C[C@]23O4)c1 | 102 | 0 | -5 | x | x
COc1cc(CC(NC(C)=O)C(=O)NC2CCN(C(=O)Nc3ccccc3C)CC2)cc(OC)c1 (stereo unspecified) | 113 | 42* | 0 | 1 | -2
